# According to PubChem BioAssay AID977627 (Broad Institute, 2014):
# Inconclusive results are not listed. Active and inactive are the calls of the source. How the calls were made is not given here.
# Experiment: growth inhibition of wild-type RFP versus H38-humanized GFP E. coli, dose response, H38 mutant GFP vs wild-type RFP, cherry-pick (AID 977627)
# Settings: E. coli H38 humanized ribosome GFP strain, fluorescence, 24 h; activity: measured here: wild-type RFP strain growth, at 50 µM, stronger effect = lower value; series mostly up to 50 µM; activity change, negative = inhibition: at the top concentration
Structure (SMILES),activity [%],"activity change, negative = inhibition"
CC1(Cc2ccccc2C#N)C(=O)Nc2cc(-c3ccccc3Cl)ccc21 (stereo not given),-20,–
COC(=O)c1c(NC(=O)CCC(=O)O)sc(Cc2ccccc2)c1C,-41.2,–
CCOc1ccccc1NC(=O)c1ccc2ccccc2c1,5.09,5.48 (inactive)
Cc1noc(C)c1NC(=O)Nc1ccc2c(c1)C(=O)N([C@H](C)CO)C[C@@H](C)[C@@H](CN(C)C(=O)Nc1ccc3c(c1)OCO3)OCCCC[C@@H](C)O2,-3.93,–
